Drawing on PubChem BioAssay AID651947 (Broad Institute, 2012), this text covers max activity for 21 molecules.

Each structure is given as a SMILES string. Measured potencies and affinities stand elsewhere. Inconclusive results are not listed. A number with no mark means an inactive call.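 How the source made its calls: active means luminescence drop in HepG2 cells whose fitted half-effect dose is at most twice the top valid dose; inconclusive means flat curve with 30 to 70% signal loss, or unreliable fit; inactive means the rest.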

This test in a line: cytotoxicity in HepG2 cells, dose response, cytotoxicity control, cell-based, plate reader, dry powder (AID 651947). The conditions noted are these: HepG2 viability, ATP luminescence (CellTiter-Glo), 48 h, hits give low values; at 26 µM unless noted. On the technique in general: ATP-based viability assays read luminescence as a measure of living cells.
Regarding `c1ccc(-c2nnc(SCc3cccnc3)o2)cc1`, the max activity was 17.3%.

`COc1ccccc1-c1nnc(SCc2ccccn2)o1`: the max activity was -21.6%. With `Fc1ccccc1-c1nnc(SCc2ccccc2)o1` the figure was -29.8% [at 0.195 µM]; with `Fc1ccc(Cn2cc(CSc3nnc(C4CCCC4)o3)nn2)cc1`, -18.5% [at 6 µM]; with `N#Cc1ccc(CSc2nnc(-c3ccccc3)o2)cc1`, -47.6% [at 3 µM]. With `FC1(F)CCN(CCSc2nnc(-c3ccccc3)o2)CC1` the figure was -22.5% [at 1.6 µM]; with `CC(C)c1nnc(SCc2ccccc2)o1`, 28.6% [at 0.38 µM]. Then `CC1(O)CN(CCSc2nnc(-c3ccccc3)o2)C1`, with -33.4% [at 0.195 µM].

With `COc1ccccc1-c1nnc(SCc2ccccc2)o1`, the max activity is -18.4% [at 0.195 µM]. With `c1ccc(CCc2nnc(SCc3ccccc3)o2)cc1`, the max activity is 22.3% [at 3 µM].

In the case of `FC(F)(F)CNCCSc1nnc(-c2ccccc2)o1`, the max activity was -10% [at 12 µM]. Then `Clc1ccccc1CSc1nnc(-c2ccccc2)o1`, with 17.5% [at 0.195 µM]; and `c1ccc(CSc2ncc(-c3ccccc3)o2)cc1`, with -32.2% [at 0.195 µM]; and `Fc1ccc(-c2nnc(SCc3ccccn3)o2)cc1`, with -30.7% [at 1.6 µM]. With `Cc1cccc(-c2nnc(SCc3ccccc3)o2)c1` the figure was -20.2% [at 0.38 µM]; with `FC(F)(F)c1cccc(-c2nnc(SCc3ccccc3)o2)c1`, 20.7% [at 12 µM]; with `COc1ccc(-c2nnc(SCc3ccccn3)o2)cc1`, -23.2% [at 1.6 µM]. For `c1ccc(CSc2nnc(-c3ccc(-c4ccccc4)cc3)o2)cc1`, the max activity was 15.5%. In the case of `c1ccc(-c2nnc(SCc3ccccn3)o2)cc1`, the max activity was 18.8%. `COc1cccc(CSc2nnc(-c3ccccc3)o2)c1`: the max activity was 25.7%. Then `c1ccc(CSc2nnc(-c3ccco3)o2)cc1`, with -42.4% [at 6 µM].
